# Article PMC4336329 (PLoS ONE, 2015)
# Hit rate of the full screen: of about 310,000 compounds, about 14,000 (4.5%) showed an effect of 50% or more. The effect is printed as a negative number. The full list was thinned out, with strong results kept by preference.
# Target: human ether-à-go-go-related gene (hERG) potassium channel (human, UniProt Q12809)
# Assay: primary screen, population patch clamp on CHO cells stably expressing hERG; higher = less effect of the substance
# 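Further: peak tail current of the secondary pulse compared with the same well before compound.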
# human ether-à-go-go-related gene (hERG) potassium channel, sequence (Q12809 whole entry, looked up): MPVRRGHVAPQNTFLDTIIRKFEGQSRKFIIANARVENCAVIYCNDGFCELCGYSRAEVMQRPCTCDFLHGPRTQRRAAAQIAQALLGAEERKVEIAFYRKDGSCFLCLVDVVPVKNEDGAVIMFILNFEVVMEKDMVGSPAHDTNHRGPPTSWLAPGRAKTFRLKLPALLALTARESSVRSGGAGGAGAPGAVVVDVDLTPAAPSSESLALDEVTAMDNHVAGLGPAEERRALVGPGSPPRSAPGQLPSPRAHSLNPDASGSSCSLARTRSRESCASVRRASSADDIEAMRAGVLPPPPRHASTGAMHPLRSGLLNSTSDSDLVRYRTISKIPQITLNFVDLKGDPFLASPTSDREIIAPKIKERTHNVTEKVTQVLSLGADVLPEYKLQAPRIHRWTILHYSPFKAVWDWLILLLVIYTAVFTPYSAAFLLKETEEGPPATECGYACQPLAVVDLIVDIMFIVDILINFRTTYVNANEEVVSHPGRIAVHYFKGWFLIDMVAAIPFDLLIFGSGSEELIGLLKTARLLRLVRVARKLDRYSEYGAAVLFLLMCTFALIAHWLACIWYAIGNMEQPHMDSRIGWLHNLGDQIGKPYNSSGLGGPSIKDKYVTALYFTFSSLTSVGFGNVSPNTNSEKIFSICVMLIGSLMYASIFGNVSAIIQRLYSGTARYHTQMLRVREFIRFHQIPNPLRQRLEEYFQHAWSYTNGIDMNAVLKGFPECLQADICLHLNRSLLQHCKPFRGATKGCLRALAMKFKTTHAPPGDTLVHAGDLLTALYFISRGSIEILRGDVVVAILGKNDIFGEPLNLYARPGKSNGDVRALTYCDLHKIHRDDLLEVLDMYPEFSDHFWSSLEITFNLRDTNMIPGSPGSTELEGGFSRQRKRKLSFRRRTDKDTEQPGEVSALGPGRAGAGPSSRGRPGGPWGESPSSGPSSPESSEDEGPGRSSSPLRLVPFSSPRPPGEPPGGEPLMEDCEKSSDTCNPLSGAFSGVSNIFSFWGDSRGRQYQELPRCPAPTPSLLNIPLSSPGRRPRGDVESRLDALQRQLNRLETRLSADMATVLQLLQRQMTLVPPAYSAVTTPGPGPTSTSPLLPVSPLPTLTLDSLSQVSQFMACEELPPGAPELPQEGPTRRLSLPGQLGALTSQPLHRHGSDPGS
row,SMILES,"hERG current change (%, negative = inhibition) at 10uM [%]"
1,Cc1cc(NC(=O)CCCC(=O)OCC(F)(F)C(F)F)cc(C)c1C(=O)O,20.1
2,O=C1OCCN/C1=C\C(=O)c1ccc(Cl)cc1,14.5
3,COc1ccc(-n2cc(CNC3CCC(O)CC3)c(-c3cccc(F)c3)n2)cc1 (centres unmarked),-45.3
4,CC12CCC(=O)N1C(C(=O)Nc1ccc(F)cc1)CS2 (centres unmarked),12.4
5,O=C(Nc1ccc(OC(F)F)cc1)c1cc(S(=O)(=O)N2CCOCC2)ccc1F,-31.3
6,CCN(CC)S(=O)(=O)c1ccc(NC(=O)Cn2cnc3ccccc3c2=O)cc1,-32.8
7,CCOC(=O)CCCn1nc(C)n2c(cc3sccc32)c1=O,-21.6
8,CN(CC1CCN(CCc2cccc(C(F)(F)F)c2)CC1)C(=O)c1ccccc1,-68.5
9,Clc1ccc(CSc2nncn2-c2ccccn2)cc1,-28.7
10,Cc1ccc(NC(=O)CSc2nc(=O)n(CCN(C)C)c3c2CCCC3)cc1Cl,-59.8
11,CCC(=O)Nc1ccc(N2CCOCC2)c(S(=O)(=O)Nc2ccc(Cl)cc2)c1,-25.2
12,CCC1CCCN1Cn1cnc2c([nH]c3ccc(Cl)cc32)c1=O (centres unmarked),-71.5
13,CCCc1c(C)nc2ccc(OC)cc2c1SCCC(=O)O,10.4
14,CC(=O)NC1CC2CCCC(C1)N2Cc1ccc(C)cc1 (centres unmarked),-30.5
15,CCCCCCN1C2=NCCN2c2ccccc21.Cl,-74
16,CSc1ncc(CN2CCCC(C(=O)c3cccc(Cl)c3)C2)cn1 (centres unmarked),-47.1
17,CCCN1CCN(CCCNC(=O)Cn2cc3c(n2)CCCC3)CC1,-7.41
18,CCOC(=O)c1sc(NC(=O)C2C3C=CC(C3)C2C(=O)O)nc1C (centres unmarked),16.2
19,COc1ccccc1C(=O)Nc1cccc2nc(C)ccc12,8
20,Cc1cccc(N(C(=O)c2csnn2)C(C(=O)NCc2ccccc2)c2cccs2)c1 (centres unmarked),-9.49
21,O=C(COC(=O)c1nsc(Cl)c1Cl)NC1CCCCC1,17.1
22,CCOCCCNC(=O)c1cn(CC)c2ccc(S(=O)(=O)N(C)C3CCCCC3)cc2c1=O,-55.7

row,SMILES,"hERG current change (%, negative = inhibition) at 10uM [%]"
1,COc1ccc(NC(=O)C(NC(=O)CC2NC(=O)NC2=O)c2ccccc2)cc1 (centres unmarked),-2.49
2,CCOC(=O)c1c(C)oc(/N=C/c2ccccc2O)c1C#N,7.61
3,O=C(CN1CCN(C(=O)N2CCOCC2)CC1)Nc1ccc(Br)cc1,-72.5
4,COC(=O)c1ccc(Sc2ccccc2NS(=O)(=O)c2ccc(OC)cc2)nc1,9.67
5,COc1ccc(CCn2c(=N)c(C(=O)NC3CCCC3)cc3c(=O)n4ccccc4nc32)cc1OC,-79.2
6,C#Cc1ccc([C@@H]2C=C(C(=O)N3CCN(Cc4ccccc4)CC3)O[C@H](OCCCCO)C2)cc1,-56
7,COc1cccc(NC(=O)CN(C)C(C)C(=O)Nc2ccc(S(=O)(=O)N3CCOCC3)cc2)c1 (centres unmarked),-15.1
8,Cc1ccccc1N(C(=O)CNC(=O)c1ccco1)C(C(=O)NC1CCCCC1)c1cccnc1 (centres unmarked),14.3
9,O=c1[nH]c(C2CCN(S(=O)(=O)c3ccc(C(F)(F)F)cc3)CC2)nc2c1nnn2Cc1ccccc1,8.98
10,COc1cccc(NC(=O)CCCOc2cc(=O)n(C)c3ccccc23)c1,12.6
11,Cc1cnc(C(=O)OCC(=O)N2CCN(S(=O)(=O)c3ccc(Cl)cc3)CC2)cn1,4.81
12,CC(C)(C)c1ccc(OCC(O)CN2CCCC2)cc1.Cl (centres unmarked),-35.7
13,COC(=O)c1ccc(NC(=S)N2CCN(C(=O)c3ccco3)CC2)cc1,-4.94
14,COC(=O)c1cccc(NC(=O)CN2CCN(Cc3ccccc3)CC2)c1,-16
15,N#Cc1nc(-c2ccc(F)cc2)oc1N1CCN(C(=O)c2ccco2)CC1,-75.2
16,O=C1CCCCCC1C1(O)C(=O)Nc2ccccc21 (centres unmarked),-1.78
17,COc1ccc(CN2C[C@H](Cc3ccccc3)[C@@H](CC(=O)Nc3ccccc3)C2=O)cc1,-10.5
18,O=C(C1CCCN(S(=O)(=O)c2ccc(F)cc2)C1)N1CCCCCC1 (centres unmarked),-24
19,CN(C)CCNC(=O)NC(=O)c1ccc(Cl)cc1,-14.7
20,COC(=O)c1ccc2c(c1)C(C)(C)C(/C=C/c1ccc(OC)c(OC)c1OC)=[N+]2C.[I-],-2.88
21,N#Cc1c(NC(=O)CSc2nnc(-c3ccncc3)n2CC2CCCO2)sc2c1CCCC2 (centres unmarked),-40.7
22,O=C(Cn1ccccc1=O)Nc1ccc(Cl)c(S(=O)(=O)N2CCCCC2)c1,-79.4
